From PubChem
Most compounds without a hit are left out; they make up all but 1.4% or so of the library.
INS promoter inh = TRM-6 insulin promoter activity inhibition; 130,000 compounds, 0.9% hits; inhibition, % at 2 µM; AID 1273; TRM-6 cells (human fetal islet line), insulin promoter-eGFP reporter, imaging; reporter expression induced with tamoxifen;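 active means inhibition above the mean plus 3 SD, with well images judged a real hit on visual review, cut at about 60% in these data, passing the limit was not always enough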
IL1B cytotox = HUVEC cytotoxicity counter-screen, IL-1B stimulated; HUVEC cell count loss, Hoechst imaging; cell count reduction, % at 2 µM; 94,000 compounds, 0.41% hits;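 active means cell count reduction more than 3 SD above the screen-wide mean, cut at about 70% in these data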;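 further: normalized per plate to untreated control cells as the no-loss baseline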
IL1B NFkB inh = blocks IL-1B driven NFkB nuclear translocation in HUVEC cells; inhibition, % at 2 µM; HUVEC IL-1B NFkB p65 nuclear translocation imaging; 94,000 compounds, 0.43% hits;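 active means inhibition above about 30% together with a positive call from visual inspection of the well image, limit read from the data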;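 further: nuclear over cytoplasmic p65 intensity ratio measured by imaging; 0% = IL-1B stimulated DMSO wells and 100% = unstimulated DMSO wells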
IL1B NFkB pot = enhances IL-1B driven NFkB nuclear translocation; HUVEC IL-1B NFkB p65 nuclear translocation imaging; activation, % at 2 µM; AID 819; 94,000 compounds, 0.3% hits;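 active means activation above 40%, about the mean plus 3 SD, also judged a hit on visual image review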;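 further: percent activation is computed from the nuclear over cytoplasmic p65 intensity ratio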
Numbers without * were called inactive; nt = not tested or not shown.

SMILES	INS promoter inh	IL1B cytotox	IL1B NFkB inh	IL1B NFkB pot
O=C(NCC1OCCc2ccccc21)c1ccco1 (stereo not given)	-6	-2	-53	53*
Cc1ccnc(N2CCN(c3c4c(c(C#N)c5nc6ccccc6n35)CCC4)CC2)c1	86*	34	18	-18
CCc1nnc(NC(=O)CSc2nnc(-c3cc4ccccc4cc3O)n2CC)s1	-9	nt	nt	nt
Cc1ccc(CNC(=O)N[C@@H](Cc2ccccc2)C(=O)O)cc1	-7	nt	nt	nt
O=C1C=C(NCc2ccco2)CC(c2ccc(Cl)cc2)C1 (stereo not given)	-8	86*	12	-12
Cc1ccc(S(=O)(=O)NCCC(=O)OCC(=O)Nc2cccc(S(=O)(=O)NC3=NCCCCC3)c2)cc1	-64	nt	nt	nt
c1ccc(-c2ccccc2-c2nc(-c3ccncc3)no2)cc1	79*	13	-6	6
Cc1ccc(C(=O)N/N=C/c2ccc3c(c2)OCO3)o1	-17	nt	nt	nt
O=C(Cn1nc(-c2ccccc2)ccc1=O)NCC1COCCO1 (stereo not given)	100*	89*	98*	-98
COc1ccc2c(c1)c1ncn(CCN3CCNCC3)c(=O)c1n2C	0	92*	16	-16
Cc1ccc(N2CC(O)=C(c3nc4ccccc4c(=O)[nH]3)C2=N)cc1C	14	nt	nt	nt
Clc1ccc(OCc2nc(-c3ccccn3)no2)c(Br)c1	nt	-14	36*	-36
Nc1ccc(C(=O)OCC(=O)NC2CC2)cc1[N+](=O)[O-]	-27	nt	nt	nt
Cc1ccc(NC(=O)COC(=O)C2CC2(Cl)Cl)cc1C (stereo not given)	-43	nt	nt	nt
CCOP(=O)(C1=C(O)C(=O)C(C(C)(C)C)=CC1=O)c1ccccc1 (stereo not given)	67*	nt	nt	nt
O=C1NCC2=C1C(c1ccc(Br)cc1)Nc1ccccc1N2 (stereo not given)	nt	-14	8	-8
COc1ccc2cc(C(=O)O)ccc2c1	9	16	3	-3
O=C1C2C3CCC(C3)C2C(=O)N1Cc1ccccc1 (stereo not given)	35	nt	nt	nt
CCOC(=O)C(Cc1ccccc1)NC(C)=O (stereo not given)	-387	92*	16	-16
CCC1CCCCN1C(=O)CSc1nnc(-c2ccc(Cl)s2)o1 (stereo not given)	8	87*	5	-5
O=C(NCCCn1ccnc1)c1ccncc1	11	14	-8	8
CCOC(=O)c1cnn2c1[nH]c(=O)c1ccccc12	-182	-27	0	0
Cn1c(=O)c2c(nc(NCc3ccc4c(c3)OCO4)n2Cc2ccccc2)n(C)c1=O	-289	0	2	-2
CC1(/[N+]([O-])=C/c2ccccc2F)CCCCC1=O (stereo not given)	-59	nt	nt	nt
CN(Cc1ccccc1)C(=O)c1ccccc1NC(=O)c1ccco1	-20	88*	-42	42*
SMILES	INS promoter inh	IL1B cytotox	IL1B NFkB inh	IL1B NFkB pot
CC1CCN(C(=O)COC(=O)[C@H](C)NS(=O)(=O)/C=C/c2ccccc2)CC1	-23	6	-8	8
O=C(OCc1ccc(F)cc1)c1ccc2c(c1)-c1ccccc1C2=O	-21	7	-3	3
COCc1cc(C)c2c(N)c(C#N)sc2n1	4	21	31*	-31
O=C(c1sc2ccccc2c1Cl)N(Cc1ccccc1)C1CCS(=O)(=O)C1 (stereo not given)	8	10	66*	-66
COC(=O)CN1C(=S)N(Cc2ccccc2)C(=O)C1CC(=O)Nc1ccc(OC)cc1 (stereo not given)	80*	nt	nt	nt
Cc1nn2cc(-c3ccc(Cl)cc3)cnc2c1Cl	38	nt	nt	nt
COc1ccc([N+](=O)[O-])cc1COc1ccc2c(-c3ccccc3)cc(=O)oc2c1	21	70*	-4	4
COc1cccc(N(CC(=O)N2CCN(C)CC2)S(=O)(=O)c2ccc(C)cc2)c1	43	-25	-6	6
CC(c1ccccc1)n1cc(C(=O)NCCN2CCOCC2)nn1 (stereo not given)	-29	12	-53	53*
O=S(=O)(c1ccc2c(c1)nc1n2CCC1)N1CCOCC1	0	-30	-3	3
CNCc1c(C)nn(-c2ccccc2)c1C	50	nt	nt	nt
Cc1cc(N2CC(C(=O)NCc3cccs3)CC2=O)ccc1C(C)C (stereo not given)	0	-79	46*	-46
Cc1ccc(NC(=O)CN(C)S(=O)(=O)c2cccs2)cc1F	74*	-3	0	0
CCN(CC)S(=O)(=O)c1ccc(C(=O)C(C#N)c2ccccn2)cc1 (stereo not given)	73*	-3	-12	12
CC(=O)Nc1nc(CC(C)C)cc(-c2ccco2)c1C#N	25	-38	-31	31
CC1CN(C(=O)C(c2ccccc2)c2ccccc2)CC(C)O1 (stereo not given)	31	12	-4	4
CCOC(=O)N1CCN(C(=O)CCSCCc2ccncc2)CC1	79*	-6	6	-7
CCc1ccc(NC(=O)COC(=O)/C=C/c2c(C)nn(C3CCS(=O)(=O)C3)c2Cl)cc1 (stereo not given)	-29	nt	nt	nt
